Most compounds without a hit are left out; they make up all but 3.7% or so of the library.
Wnt act: activates Wnt/beta-catenin signaling in a reporter cell assay; 300,000 compounds, 1.2% hits; activator, plate reader; activation, % at 9.35 µM; in the data active means activation above about 30%, passing the limit was not always enough
rRNA inh HTS: inhibitors of bacterial rRNA selective over humanized ribosomes | E. coli WT GFP vs humanized-ribosome RFP mutants, fluorescence, 24 h; hits give low values; DMSO median 0, no signal -100 | GFP signal change (wild-type ribosome), % (concentration not given with the values) | 350,000 compounds, 1.6% hits;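 active means significant combined selectivity score with lowered wild-type GFP, culture density cut under 30%, mutant RFP and density less affected; inactive means any of these conditions unmet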
esBAF inh: SWI/SNF esBAF complex inhibition; AID 602393; reporter increase, % at 12.5 µM; mouse ES cells, Bmi1-luciferase knock-in reporter, 24 h; 100% = twice the neutral-well signal; 350,000 compounds, 2% hits; in the data active means activation above about 40%;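 further: a rise in the Bmi1 reporter signal indicates esBAF inhibition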
AF4-AF9 inh: MLL-AF4/AF9 protein interaction inhibition | P42568 | AlphaScreen, biotin-AF4 peptide binding to FLAG-AF9 | inhibition, % at 10 µM | 350,000 compounds, 0.47% hits | AID 651704;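 active means every replicate reaching a set inhibition limit, whatever the replicate mean, cut at about 25% in these data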
Target sequence (P42568 whole entry, looked up): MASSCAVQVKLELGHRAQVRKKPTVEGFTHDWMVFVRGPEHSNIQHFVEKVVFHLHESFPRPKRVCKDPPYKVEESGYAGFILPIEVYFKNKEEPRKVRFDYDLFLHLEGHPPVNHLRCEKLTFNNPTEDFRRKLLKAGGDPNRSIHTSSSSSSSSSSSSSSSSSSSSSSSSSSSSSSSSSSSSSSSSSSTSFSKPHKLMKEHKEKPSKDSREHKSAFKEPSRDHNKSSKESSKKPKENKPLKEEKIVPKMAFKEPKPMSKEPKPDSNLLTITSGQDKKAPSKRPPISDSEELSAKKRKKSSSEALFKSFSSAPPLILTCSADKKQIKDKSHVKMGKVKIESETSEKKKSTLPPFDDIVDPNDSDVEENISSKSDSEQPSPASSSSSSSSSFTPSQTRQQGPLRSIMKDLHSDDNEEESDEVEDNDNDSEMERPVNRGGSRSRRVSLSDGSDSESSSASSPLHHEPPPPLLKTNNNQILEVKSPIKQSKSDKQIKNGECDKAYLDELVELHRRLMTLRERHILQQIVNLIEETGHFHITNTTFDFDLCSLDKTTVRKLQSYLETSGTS
MITF TRPM1 HTS: increases MITF-driven TRPM1 promoter luciferase signal; activation, % at 12.5 µM; 300,000 compounds, 0.75% hits; AID 588334; SK-MEL-5 TRPM1-promoter luciferase, 24 h; % of positive control, neutral wells = 0;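 active means mean activation of at least 80% with every replicate also reaching 80%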
A number is an active result; - = inactive; ? = inconclusive; . = not tested or not shown.

SMILES	Wnt act	rRNA inh HTS	esBAF inh	AF4-AF9 inh	MITF TRPM1 HTS
Cc1cccc(-c2nc3ccccc3c(=O)[nH]2)c1	-	-	-	-	97
O=C(COC(=O)CCCc1nc2ccccc2s1)NC(=O)NCc1ccco1	-	-19.2	-	-	-
Cc1cc(NC(=O)c2ccccc2)ncc1NC(=O)c1cccs1	-	-	.	-	-
O=C1Nc2ccccc2Nc2ccccc21	-	-	-	-	-
CC(CCC(=O)O)C1CCC2C3CCC4C[C@H](O)CCC4(C)C3CC(=O)C12C (stereo partly drawn)	-	-	-	-	-
COc1ccc(NC(=O)c2ccc(-c3c(C)noc3C)c3ccoc23)cc1	-	-	56	-	.
O=C(NC1CCS(=O)(=O)C1)c1cc(-c2ccccc2)nc2ccccc12 (stereo not drawn)	-	-	-	-	-
N#CCC(=O)N/N=C\c1ccc(OC/C=C/c2ccccc2)cc1	-	-	-	-	122.3
COC(=O)c1ccc(C2C(C(=O)OCC(C)C)=C(C)N=C3SCCC(=O)N32)cc1 (stereo not drawn)	.	.	-	.	-
Cc1ccc2nc(-c3cccc(Br)c3)c(CC3CCCCC3)n2c1	-	-	46	-	.
COc1cc(CNc2ccc3[nH]c(=O)[nH]c3c2)ccc1OCc1ccc(Cl)cc1	-	-	55	-	.
NC(=O)c1ccccc1NC(=O)c1ccc2c(c1)OCO2	42	-	-	-	.
O=c1cc2[nH]c3ccccc3c(=O)n2nc1-c1ccccc1	.	.	-	.	-
CO[C@@H]1CN(C)C(=O)c2ccc(NC(=O)Nc3ccc(Cl)cc3)cc2OC[C@@H](C)N(C)C[C@@H]1C	.	-	-	-	.
CC(C)Oc1ccc(C(=O)NC2CCCCC2)cc1	.	.	50	.	-
Cn1c(SCc2ccccc2)nnc1-c1c[nH]c2ccccc12	-	-	81	-	.
O=C(Nc1ccc(N2CCCC2)cc1)c1ccc2ccccc2c1	32	.	-	-	-
O=C(OCC(=O)N1CCc2ccccc2C1)c1cccs1	-	-	.	-	-
C=CCOc1c(Br)cc(CNn2c(C)n[nH]c2=S)cc1OCC	-	-31	-	-	-
O=C(COC(=O)c1ccc(Cl)cc1[N+](=O)[O-])NNC(=O)c1cccs1	-	-	-	-	-
CCOC(=O)c1sc(NC(=O)CSC(=S)N2CCN(C)CC2)nc1C	-	-25	.	-	.
CC(C)C(=O)Nc1ccc(-c2nc3ncccc3o2)cc1	37	-	-	-	.
N#Cc1ccc(C(=O)N2CCC3CC2c2cc(-c4ccc(F)cc4)ccc23)cc1 (stereo not drawn)	-	-26	-	-	-
C[C@H]1CN([C@@H](C)CO)C(=O)c2cc(N(C)C)ccc2O[C@H]1CN(C)Cc1ccccc1	.	-	-	-	.
COc1cc(NC(=O)c2cc(-c3ccc4c(c3)OCO4)on2)cc(OC)c1OC	-	-	-	-	-
SMILES	Wnt act	rRNA inh HTS	esBAF inh	AF4-AF9 inh	MITF TRPM1 HTS
Cn1ccc2cc(OCc3ccccc3)ccc21	-	-	49	-	-
CC(=O)c1cc(NC(=O)c2ccc(C)cc2)c(=O)oc1/C=C/N(C)C	.	.	44	.	-
Nc1sc(-c2ccccc2)cc1C(=O)NCCc1ccc(Cl)cc1	-	-	.	-	.
Cc1cc(C)n(-c2nnc3c4ccccc4n(C)c3n2)n1	47.9	-	.	-	.
COCC(=O)N1CC2(C1)[C@H](c1ccccc1)[C@H](CO)N2CCC(F)(F)F	.	-	.	-	.
CN(C)CCCNC(=O)C[C@@H]1CC[C@@H]2[C@H](COC[C@H](O)CN2CC2CC2)O1	.	-	-	-	.
Cn1c(SCC(=O)N2CCN(c3ccccc3)CC2)nnc1-c1c[nH]c2ccccc12	-	-	-	-	.
CN(c1ccccc1)S(=O)(=O)c1cccc(NC(=O)c2cc3ccccc3oc2=O)c1	-	-	54	-	-
O=C(O)CC/C(=C\c1ccc(N2CCCC2)c([N+](=O)[O-])c1)c1nc2ccccc2s1	-	-40	.	-	-
CSc1cccc(NC(=O)CSc2nc3ccccc3o2)c1	-	-25.0	-	-	-
Cc1ccc(N2Cc3ccccc3C2=O)cc1	-	-	-	-	-
CNC(=S)N(CCc1c(C)[nH]c2ccccc12)Cc1ccco1	-	-20	-	-	-
COC(=O)C1CCN(CC(=O)NC(=O)NC2CCCCC2)CC1	-	-	-	-	-
Oc1cccc(/C=C/c2ccc3cccc(O)c3n2)c1	40	-	-	-	-
COc1ccc(C(=O)NC(=S)NC(C)c2ccccc2)cc1 (stereo not drawn)	-	-32	-	-	.
Cc1cc(NC(=O)c2cccc(S(=O)(=O)N3CC(c4ccccc4)CC3=O)c2)no1 (stereo not drawn)	-	-	-	-	-
Cc1ccc(C(=O)Nc2ccc(C(=O)/C=C/c3cccs3)cc2)cc1	-	.	69	.	.
COc1ccc(C2=NNC(c3cccnc3)=Nc3ccc(OC)cc32)cc1	-	-	.	-	-
CN1c2ccccc2N(C)C1(C)c1ccccc1	.	-	.	49	-
CC(C)C#Cc1ccc([C@H]2[C@H](CO)N3C(=O)CN(C(=O)C4CCCCC4)C[C@@H]23)cc1	.	-	.	-	.
CCn1c(C)nc2cc(C(=O)N/N=C/c3ccccc3)ccc21	-	-	42.9	-	-
CC(C)C(=O)Nc1cccc(NC(=S)NC(=O)c2ccc(Cl)cc2)c1	.	.	-	.	.
C[C@H]1CN([C@@H](C)CO)C(=O)c2cc(N(C)C)ccc2O[C@H]1CN(C)Cc1ccc(-c2ccccc2)cc1	.	-	-	33	.
N#CC(C#N)=c1ccc2c(c1)N1C3=C(CCCC3)CC3CCCCC31N=2 (stereo not drawn)	.	.	-	.	-
Cc1ccc2[nH]c(-c3cccc(N)c3)cc2c1	81.8	.	-	.	-
SMILES	Wnt act	rRNA inh HTS	esBAF inh	AF4-AF9 inh	MITF TRPM1 HTS
Fc1ccc2c(c1)[C@H]1OCC[C@H]1[C@@H](c1ccco1)N2	-	.	-	.	-
Cc1cccc(OCc2nc(-c3ccc(-n4cccc4)cc3)no2)c1	-	-	-	-	-
COc1ccc(NC(=O)Nc2ccc3c(c2)C(=O)N([C@H](C)CO)C[C@@H](C)[C@H](CN(C)Cc2ccc(C(=O)O)cc2)OCCCC[C@H](C)O3)cc1	.	-	-	-	.
COc1cc(CC(=O)OCC(=O)Nc2ccc(N(C)C)cc2)cc(OC)c1OC	-	-	-	-	-
Cc1ccccc1NC(=S)c1nc2ccccc2[nH]1	-	.	49	27	-
Clc1cccc(Nc2ncnc3c2cnn3-c2ccccc2)c1	-	-	64.5	-	-
NCCCC[C@H]1CNC(=O)C(=O)N1CCc1cccc2ccccc12	-	-	-	-	-
C[C@@H]1CN([C@@H](C)CO)C(=O)CCCn2cc(nn2)CO[C@@H]1CN(C)Cc1cccc(C(F)(F)F)c1	.	-	-	-	.
Oc1ccccc1-c1cc(-c2ccc3c(c2)OCCO3)n[nH]1	.	.	-	.	-
COc1ccc(/C=C2\CCc3ccccc3C2=O)cc1CN1CCOCC1	-	-29.5	.	?	.
COc1cc(C2Nc3ccccc3C(=O)N2c2ccccc2)ccc1O (stereo not drawn)	-	.	-	-	-
